Experimental data reported in the supplement of paper PMC4466140.

B1: unnamed (peptide)
chain: IVNKPLPPLPVAGSS

Target: ScBbc1
Assay: SPOT peptide array binding signal intensity (averaged, normalized) (arbitrary units (background-subtracted, floor 0; scale differs between SH3 domains)); higher = stronger binding of the SH3 domain to the peptide
Summary of the method: (§1)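 GST-fused SH3 domains from four yeast species were expressed in E. coli BL21(DE3), purified on glutathione Sepharose and incubated at 10 μg/ml overnight at 4°C in TBS-based blocking buffer on cellulose membranes carrying synthetic 15-mer peptides, with cysteines replaced by serines. Bound protein was detected with anti-GST antibody, an HRP anti-mouse secondary and luminol, then imaged and quantified with Genespotter. Binding signal is the normalized, background-subtracted spot intensity averaged over replicates, in arbitrary units that differ between domains.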

Row | Binder | SPOT peptide array binding signal intensity
1 | B1 | 0.25

Target: ScBem1-D1
Assay: as above
Summary of the method: as §1

Row | Binder | SPOT peptide array binding signal intensity
2 | B1 | ≤ 0

Target: ScBzz1-D1
Assay: as above
Summary of the method: as §1

Row | Binder | SPOT peptide array binding signal intensity
3 | B1 | ≤ 0

Target: ScBzz1-D2
Assay: as above
Summary of the method: as §1

Row | Binder | SPOT peptide array binding signal intensity
4 | B1 | ≤ 0

Target: ScCyk3
Assay: as above
Summary of the method: as §1

Row | Binder | SPOT peptide array binding signal intensity
5 | B1 | ≤ 0

Target: ScFus1
Assay: as above
Summary of the method: as §1

Row | Binder | SPOT peptide array binding signal intensity
6 | B1 | 10

Target: ScHof1
Assay: as above
Summary of the method: as §1

Row | Binder | SPOT peptide array binding signal intensity
7 | B1 | 1300

Target: ScHse1
Assay: as above
Summary of the method: as §1

Row | Binder | SPOT peptide array binding signal intensity
8 | B1 | 32

Target: ScLsb1
Assay: as above
Summary of the method: as §1

Row | Binder | SPOT peptide array binding signal intensity
9 | B1 | ≤ 0

Target: ScLsb2
Assay: as above
Summary of the method: as §1

Row | Binder | SPOT peptide array binding signal intensity
10 | B1 | ≤ 0

Target: ScLsb3
Assay: as above
Summary of the method: as §1

Row | Binder | SPOT peptide array binding signal intensity
11 | B1 | 154

Target: ScLsb4
Assay: as above
Summary of the method: as §1

Row | Binder | SPOT peptide array binding signal intensity
12 | B1 | ≤ 0

Target: ScMyo3
Assay: as above
Summary of the method: as §1

Row | Binder | SPOT peptide array binding signal intensity
13 | B1 | ≤ 0

Target: ScMyo5
Assay: as above
Summary of the method: as §1

Row | Binder | SPOT peptide array binding signal intensity
14 | B1 | ≤ 0

Target: ScNbp2
Assay: as above
Summary of the method: as §1

Row | Binder | SPOT peptide array binding signal intensity
15 | B1 | ≤ 0

Target: ScPex13
Assay: as above
Summary of the method: as §1

Row | Binder | SPOT peptide array binding signal intensity
16 | B1 | 2500

Target: ScRvs167
Assay: as above
Summary of the method: as §1

Row | Binder | SPOT peptide array binding signal intensity
17 | B1 | 97.8

Target: ScSho1
Assay: as above
Summary of the method: as §1

Row | Binder | SPOT peptide array binding signal intensity
18 | B1 | 7450

Target: ScSla1-D1-D2
Assay: as above
Summary of the method: as §1

Row | Binder | SPOT peptide array binding signal intensity
19 | B1 | 288

Target: ScSla1-D3
Assay: as above
Summary of the method: as §1

Row | Binder | SPOT peptide array binding signal intensity
20 | B1 | 1.5

Target: SpAbp1-D1
Assay: as above
Summary of the method: as §1

Row | Binder | SPOT peptide array binding signal intensity
21 | B1 | 1580

Target: SpBbc1
Assay: as above
Summary of the method: as §1

Row | Binder | SPOT peptide array binding signal intensity
22 | B1 | 1

Target: SpBzz1-D1
Assay: as above
Summary of the method: as §1

Row | Binder | SPOT peptide array binding signal intensity
23 | B1 | 159

Target: SpBzz1-D2
Assay: as above
Summary of the method: as §1

Row | Binder | SPOT peptide array binding signal intensity
24 | B1 | ≤ 0

Target: SpCyk3
Assay: as above
Summary of the method: as §1

Row | Binder | SPOT peptide array binding signal intensity
25 | B1 | 3

Target: SpHof1
Assay: as above
Summary of the method: as §1

Row | Binder | SPOT peptide array binding signal intensity
26 | B1 | 2930

Target: SpHof1-2
Assay: as above
Summary of the method: as §1

Row | Binder | SPOT peptide array binding signal intensity
27 | B1 | 3490

Target: SpHof1-3
Assay: as above
Summary of the method: as §1

Row | Binder | SPOT peptide array binding signal intensity
28 | B1 | 5540

Target: SpHse1
Assay: as above
Summary of the method: as §1

Row | Binder | SPOT peptide array binding signal intensity
29 | B1 | 15

Target: SpLsb1
Assay: as above
Summary of the method: as §1

Row | Binder | SPOT peptide array binding signal intensity
30 | B1 | 47

Target: SpLsb4
Assay: as above
Summary of the method: as §1

Row | Binder | SPOT peptide array binding signal intensity
31 | B1 | 1.5

Target: SpMyo1
Assay: as above
Summary of the method: as §1

Row | Binder | SPOT peptide array binding signal intensity
32 | B1 | 184

Target: SpNbp2
Assay: as above
Summary of the method: as §1

Row | Binder | SPOT peptide array binding signal intensity
33 | B1 | 11

Target: SpPex13
Assay: as above
Summary of the method: as §1

Row | Binder | SPOT peptide array binding signal intensity
34 | B1 | 15

Target: SpRvs167
Assay: as above
Summary of the method: as §1

Row | Binder | SPOT peptide array binding signal intensity
35 | B1 | 1580

Target: SpSla1-D1-D2
Assay: as above
Summary of the method: as §1

Row | Binder | SPOT peptide array binding signal intensity
36 | B1 | 1200

Target: SpSla1-D3
Assay: as above
Summary of the method: as §1

Row | Binder | SPOT peptide array binding signal intensity
37 | B1 | ≤ 0
